Bioassay records from PubChem.
This is a sample that favours compounds with a hit; in the whole collection about 2.4% have one here.
TLR4-MyD88 BLA: TLR4-MyD88 interaction inhibition in cells; O00206+Q99836; HeLa CL3-4 TLR4/MyD88 BLA complementation, FRET ratio; inhibition, % at 8.4 µM; 0.18% of 200,000 active; in the data active = inhibition above about 25%;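 note: 0% = vehicle and 100% = reference inhibitor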
HSF1 inhib: HSF1 inhibition; NIH3T3-HGL HSE-luciferase, MG132-induced, luminescence 8 h; active compounds read low; activity change, negative = inhibition, % at 7.5 µM (by protocol); 0.77% of 300,000 active;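 active = more than half of replicate wells show activity change below -50%, luminescence cut by over half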;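 note: luciferase reports HSF-1 transcriptional activity via heat shock element; 0% = median of DMSO wells and -100% = zero luminescence signal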
NOD2 RIPK2 PPI: blocks binding of human NOD2 to RIPK2. O43353. CHO BLA complementation NOD2-RIPK2, CCF4 ratio. inhibition, % at 4.98 µM. 0.38% of 360,000 active; in the data active = inhibition above about 21%;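 note: 0% = vehicle only and 100% = reference blocker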
HSF1 activator: increases HSF-1 driven luciferase reporter signal | NIH3T3-HGL HSF-1 luciferase reporter, MG132, 8 h; 100% = twice DMSO control signal | activation, % at 9 µM | 1.7% of 300,000 active | AID 504408;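 active = mean replicate activation of at least 50% with a set share of replicates each reaching 50%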;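 note: 0% = median of the neutral control wells and 100% = twice that signal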
TLR9-MyD88 block: blocks human TLR9 binding to MyD88; CHO BLA complementation TLR9-MyD88, CCF4 FRET ratio; Q9NR96+Q99836; 0.21% of 340,000 active; inhibition, % at 4.98 µM;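 active = inhibition above the mean over all tested compounds plus 3 SD, cut at about 21% in these data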;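 note: 0% = DMSO only wells and 100% = clavulanate BLA inhibitor control wells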
Target sequence (Q99836 whole entry, looked up): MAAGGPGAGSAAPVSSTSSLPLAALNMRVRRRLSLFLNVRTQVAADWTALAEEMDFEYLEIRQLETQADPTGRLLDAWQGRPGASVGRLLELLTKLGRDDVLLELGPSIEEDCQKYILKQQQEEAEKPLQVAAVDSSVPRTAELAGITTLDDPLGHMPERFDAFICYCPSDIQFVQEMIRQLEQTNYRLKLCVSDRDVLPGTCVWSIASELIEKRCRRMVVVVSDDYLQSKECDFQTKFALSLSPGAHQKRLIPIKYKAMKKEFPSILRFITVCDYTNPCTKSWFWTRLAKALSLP
Target sequence (Q9NR96 whole entry, looked up): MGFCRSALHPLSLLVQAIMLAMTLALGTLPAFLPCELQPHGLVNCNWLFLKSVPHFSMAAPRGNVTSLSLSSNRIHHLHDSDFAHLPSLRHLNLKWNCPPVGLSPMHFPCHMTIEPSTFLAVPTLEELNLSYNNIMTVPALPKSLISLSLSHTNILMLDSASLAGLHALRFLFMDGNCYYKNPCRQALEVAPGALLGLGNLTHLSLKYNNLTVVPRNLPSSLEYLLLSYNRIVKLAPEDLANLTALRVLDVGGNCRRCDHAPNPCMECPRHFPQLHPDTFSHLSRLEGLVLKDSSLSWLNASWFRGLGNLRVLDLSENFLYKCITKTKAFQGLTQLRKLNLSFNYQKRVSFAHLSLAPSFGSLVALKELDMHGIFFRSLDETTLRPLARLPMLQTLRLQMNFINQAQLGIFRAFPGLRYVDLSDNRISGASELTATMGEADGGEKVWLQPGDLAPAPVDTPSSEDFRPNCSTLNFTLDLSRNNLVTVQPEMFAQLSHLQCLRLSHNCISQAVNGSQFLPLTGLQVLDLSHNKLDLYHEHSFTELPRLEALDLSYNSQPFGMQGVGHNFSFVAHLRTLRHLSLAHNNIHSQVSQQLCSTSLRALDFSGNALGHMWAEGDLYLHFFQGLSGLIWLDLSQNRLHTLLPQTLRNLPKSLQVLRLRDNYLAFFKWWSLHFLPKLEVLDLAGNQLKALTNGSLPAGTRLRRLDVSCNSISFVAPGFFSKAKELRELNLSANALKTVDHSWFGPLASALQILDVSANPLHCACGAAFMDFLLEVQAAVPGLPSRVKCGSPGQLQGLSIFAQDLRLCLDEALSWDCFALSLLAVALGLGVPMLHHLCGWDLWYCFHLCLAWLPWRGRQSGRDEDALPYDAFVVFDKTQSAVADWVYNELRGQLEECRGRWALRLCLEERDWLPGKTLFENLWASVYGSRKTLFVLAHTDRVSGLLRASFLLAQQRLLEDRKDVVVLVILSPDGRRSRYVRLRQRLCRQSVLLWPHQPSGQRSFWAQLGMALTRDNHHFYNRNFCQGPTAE
Active calls of the source: *.

What do the screens show for `Cc1ccc(C2=NNC(C(O)C(O)C(O)C(C)O)S2)cc1` (stereo not drawn)?
TLR4-MyD88 BLA: 5; HSF1 inhib: 38; NOD2 RIPK2 PPI: 5; HSF1 activator: 75*; TLR9-MyD88 block: 5

How did Cc1ccc(NC(=O)Cc2noc3ccccc23)cc1 do in these assays?
TLR4-MyD88 BLA: -10; HSF1 inhib: 9; NOD2 RIPK2 PPI: 5; HSF1 activator: 24; TLR9-MyD88 block: -4

Results for O=C(Nc1sc2c(c1CN1CCOCC1)CCC2)c1ccc(F)cc1 ?
TLR4-MyD88 BLA: -1; HSF1 inhib: 30; NOD2 RIPK2 PPI: -2; HSF1 activator: 35; TLR9-MyD88 block: -2

What do the screens show for `CCOC(=O)C1CCN(S(=O)(=O)c2ccc(OC)c(C(=O)N3CCCCC3)c2)CC1`?
HSF1 inhib: 3; NOD2 RIPK2 PPI: -13; HSF1 activator: 9; TLR9-MyD88 block: 16

How did Cc1ccc(C(=O)NC(=S)Nc2cc(-c3nc4ccccc4s3)ccc2C)cc1 do in these assays?
TLR4-MyD88 BLA: 8; HSF1 inhib: 16; NOD2 RIPK2 PPI: -3; HSF1 activator: 59*; TLR9-MyD88 block: 5

How did Cc1ccccc1C(=O)N1CCC(C(=O)OCc2ccccc2Cl)CC1 do in these assays?
NOD2 RIPK2 PPI: 11; TLR9-MyD88 block: -8

What do the screens show for `CCC(C)NC(=O)C1(C)CCC(=O)N1Cc1ccccc1OC` (stereo not drawn)?
TLR4-MyD88 BLA: -18; HSF1 inhib: -74*; NOD2 RIPK2 PPI: 8; HSF1 activator: -80; TLR9-MyD88 block: 6

Results for COC(=O)C1=CN(Cc2ccc(OC)c(OC)c2)C=C(C(=O)OC)C1c1ccccc1F ?
HSF1 inhib: -55*; NOD2 RIPK2 PPI: -15; HSF1 activator: -61; TLR9-MyD88 block: -8

How did O=C(Nc1cccc(C(=O)Nc2cccc(Br)c2)c1)c1ccccc1 do in these assays?
HSF1 inhib: 10; NOD2 RIPK2 PPI: -6; HSF1 activator: 7; TLR9-MyD88 block: 3

Results for CCOC(=O)c1cc(CC)sc1/N=C/C1=C(O)CCCC1=O ?
TLR4-MyD88 BLA: -11; HSF1 inhib: -54*; NOD2 RIPK2 PPI: 3; HSF1 activator: -67; TLR9-MyD88 block: -2

What do the screens show for `CCOC(=O)c1c(NC(=O)CSc2nc3ccccc3s2)sc(C)c1C`?
TLR4-MyD88 BLA: -3; HSF1 inhib: 14; NOD2 RIPK2 PPI: -12; HSF1 activator: 12; TLR9-MyD88 block: 4

What do the screens show for `Cc1ccc(S(=O)(=O)NCC(c2ccc3c(c2)OCO3)N2CCN(c3ccccc3)CC2)cc1` (stereo not drawn)?
HSF1 inhib: 1; NOD2 RIPK2 PPI: 3; HSF1 activator: 2; TLR9-MyD88 block: 3

Results for CCn1c(-c2ccc(F)cc2)cnc1SCC(=O)N1CCc2ccccc21 ?
TLR4-MyD88 BLA: 7; HSF1 inhib: 41; HSF1 activator: 70*

How did S=c1[nH]cc(Cc2ccccc2)s1 do in these assays?
TLR4-MyD88 BLA: -11; HSF1 inhib: 27; NOD2 RIPK2 PPI: -30; HSF1 activator: 60*; TLR9-MyD88 block: -5

What do the screens show for `Cc1ccccc1-c1nnc(CS(=O)(=O)c2ccccc2)o1`?
HSF1 inhib: 76; NOD2 RIPK2 PPI: 1; HSF1 activator: 127*; TLR9-MyD88 block: -12

What do the screens show for `CC(O)C(NS(=O)(=O)c1ccc(Cl)cc1)C(=O)OCCOc1ccc(F)cc1` (stereo not drawn)?
NOD2 RIPK2 PPI: -6; TLR9-MyD88 block: -6

What do the screens show for `CCOC(=O)C1=CCN(S(=O)(=O)c2ccc(F)cc2)C1c1cccc(C)c1` (stereo not drawn)?
NOD2 RIPK2 PPI: -6

How did COc1ccc(C(=O)NNC(=O)c2ccccn2)cc1 do in these assays?
TLR4-MyD88 BLA: -1; HSF1 inhib: -68*; NOD2 RIPK2 PPI: 1; HSF1 activator: -76; TLR9-MyD88 block: 2

How did Cc1csc(-c2cnn(-c3ccccc3)c2NC(=O)c2cccc(C(F)(F)F)c2)n1 do in these assays?
TLR4-MyD88 BLA: -1; HSF1 inhib: 48; NOD2 RIPK2 PPI: 5; HSF1 activator: 81*; TLR9-MyD88 block: -7

How did CC(=O)Nc1cccc(-c2nc3ccccc3o2)c1 do in these assays?
HSF1 inhib: 22; NOD2 RIPK2 PPI: 7; HSF1 activator: 73*; TLR9-MyD88 block: 3

How did COc1cc(OC)cc(C(=O)O/N=C(\N)c2ccccn2)c1 do in these assays?
HSF1 inhib: 30; NOD2 RIPK2 PPI: -20; HSF1 activator: 55*

What do the screens show for `OCc1cn(-c2ccccc2)nc1-c1cc2ccccc2o1`?
TLR4-MyD88 BLA: -4; HSF1 inhib: 32; NOD2 RIPK2 PPI: -7; HSF1 activator: 63*; TLR9-MyD88 block: 0

How did O=c1oc2ccccc2cc1-c1ccc(O)cc1O do in these assays?
TLR4-MyD88 BLA: -7; HSF1 inhib: -2; NOD2 RIPK2 PPI: -17; HSF1 activator: -2; TLR9-MyD88 block: -6
